Compound activity (PubChem BioAssay)
Rows were chosen to be rich in hits. Some 3.1% of all compounds tested hit in one or more screens of this group.
BoNT-A LC inh2: BoNT/A light chain protease inhibitors, primary screen, biochemical, flow cytometry, MLPCN library; inhibition, % at 10 µM; Botulinum neurotoxin type A light chain protease (Clostridium botulinum A str. ATCC 3502); multiplex microsphere protease substrate cleavage; actives 0.17% (n = 360,000); AID 588499, 2011; also: plate controls were buffer without enzyme for full effect and enzyme alone for no effect
PriA SSB inh: inhibitors of Klebsiella pneumoniae PriA binding to SSB C-terminal tail, primary screen, biochemical, AlphaScreen. AlphaScreen SSBct-PriA binding, biotinylated peptide. actives 0.6% (n = 430,000). inhibition, % at 33 µM. PriA–SSB C-terminal tail interaction (Klebsiella pneumoniae); in the data active = inhibition mostly above about 37%, no sharp cut-off; inactive = mostly below about 20%;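 also: plate controls were negative control peptide for no effect and reference peptide for full effect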
Bead autofluor: counter-screen for toxin protease inhibitors: compound fluorescence; compound autofluorescence counterscreen, microsphere flow cytometry; active compounds read high; fluorescence intensity (no concentration beside the values); actives 3.1% (n = 360,000); AID 624483; in the data active = fluorescence intensity above about 16000
BoNT-F LC inh: BoNT/F light chain protease inhibitors, primary screen, biochemical, flow cytometry, MLPCN library; Multiplex microsphere protease cleavage assay; inhibition, % at 10 µM; actives 0.22% (n = 360,000); AID 588497, 2011; in the data active = inhibition above about 35%, passing the limit was not always enough; also: plate controls were buffer without enzyme for full effect and enzyme alone for no effect
Anthrax LF prot: Bacillus anthracis LF protease inhibitors, primary screen, biochemical, multiplex microsphere, MLPCN library. AID 588501, 2011. actives 0.12% (n = 360,000). Lethal factor (Bacillus anthracis), P15917. inhibition, % at 10 µM. multiplex microsphere protease cleavage assay; also: plate controls were buffer without enzyme for full effect and enzyme alone for no effect
Target sequence (P15917 whole entry, looked up): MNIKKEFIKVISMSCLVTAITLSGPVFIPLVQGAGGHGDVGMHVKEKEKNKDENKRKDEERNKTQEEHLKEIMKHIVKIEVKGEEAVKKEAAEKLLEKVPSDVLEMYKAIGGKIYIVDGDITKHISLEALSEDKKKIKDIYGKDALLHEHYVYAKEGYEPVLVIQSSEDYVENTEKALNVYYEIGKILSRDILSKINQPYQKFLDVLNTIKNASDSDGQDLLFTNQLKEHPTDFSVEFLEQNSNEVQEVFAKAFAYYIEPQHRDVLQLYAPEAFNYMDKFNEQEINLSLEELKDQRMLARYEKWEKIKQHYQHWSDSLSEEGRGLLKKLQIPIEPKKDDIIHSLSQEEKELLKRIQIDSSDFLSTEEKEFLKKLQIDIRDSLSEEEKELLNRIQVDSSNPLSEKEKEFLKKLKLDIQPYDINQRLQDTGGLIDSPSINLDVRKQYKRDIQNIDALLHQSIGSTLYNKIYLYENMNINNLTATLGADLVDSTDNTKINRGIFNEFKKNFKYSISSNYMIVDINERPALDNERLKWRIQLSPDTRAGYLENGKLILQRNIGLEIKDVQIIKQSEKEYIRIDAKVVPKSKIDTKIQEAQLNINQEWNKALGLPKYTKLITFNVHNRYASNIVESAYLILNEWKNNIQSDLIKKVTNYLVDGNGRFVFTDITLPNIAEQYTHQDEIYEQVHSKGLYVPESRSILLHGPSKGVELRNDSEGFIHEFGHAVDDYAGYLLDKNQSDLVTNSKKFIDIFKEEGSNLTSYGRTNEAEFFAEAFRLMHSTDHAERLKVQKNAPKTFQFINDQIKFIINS
BoNT-A LC CP2: BoNT/A light chain protease inhibitors, confirmation, biochemical, flow cytometry, cherry pick 2 | shares compounds with BoNT-A LC inh2 | actives 10% (n = 150) | multiplex microsphere protease cleavage assay | inhibition, % at 10 µM | AID 602325, 2012; in the data active = inhibition above about 24%
Anthrax LF CP2: Bacillus anthracis LF protease inhibitors, confirmation, biochemical, multiplex microsphere; shares compounds with BoNT-A LC inh2; multiplex microsphere protease cleavage assay; inhibition, % at 10 µM; actives 7% (n = 150); AID 602327, 2012; in the data active = inhibition above about 25%
BoNTF LC inh 2: BoNT/F light chain protease inhibitors, confirmation, biochemical, flow cytometry, cherry pick 2 | shares compounds with BoNT-A LC inh2 | multiplex microsphere protease cleavage assay | inhibition, % at 10 µM | actives 7% (n = 150); in the data active = inhibition above about 25%
An asterisk follows results filed as active; ? = inconclusive; . = no result given. Rule as the data show it, unless noted: active = inhibition above about 30%; inconclusive = no clear call, values can overlap the other calls; inactive = below that.

SMILES	BoNT-A LC inh2	PriA SSB inh	Bead autofluor	BoNT-F LC inh	Anthrax LF prot	BoNT-A LC CP2	Anthrax LF CP2	BoNTF LC inh 2
Cc1cc(C)c(S(=O)(=O)NCc2ccc3c(c2)cc(C)n3C)c(C)c1	78*	26	1929	-79	-36	5	1	-8
Cc1cc2cc(CNC(=O)c3ccc(Br)o3)ccc2n1C	62*	-4	2858	-61	-24	15	10	-11
Cc1cc(C)c(S(=O)(=O)NCCn2c(C)cc3ccccc32)c(C)c1	42*	9	2507	-84	-62	6	0	-14
Cc1cc2cc(CNC(=O)C3CCCC3)ccc2n1C	45*	1	3369	-32	1	4	4	-2
Cc1cc2ccccc2n1CCNC(=O)c1ccc(S(=O)(=O)N2CCCCC2)cc1	59*	23	1440	-124	-126	53*	14	-50
Cc1ccc(CN2CCC(C(=O)Nc3cccc(-c4cccc(F)c4)c3)CC2)o1	0	4	4320	2	-4	.	.	.
Cc1cc2ccccc2n1CCNC(=O)Cc1ccccc1	72*	44*	1072	-91	-76	24*	30*	12
Cc1cc2cc(CNC(=O)c3ccc(Br)o3)ccc2[nH]1	67*	4	2858	-110	-78	23	18	-18
O=C(Cn1cc(OCc2ccccc2F)c(=O)cc1CO)NCC1CCCO1 (stereo unspecified)	.	-1	.	.	.	.	.	.
CCc1cc(C(Cc2cscn2)=NO)c(O)cc1O	.	-9	.	.	.	.	.	.
CCCOc1ccc(-c2nc(C#N)c(N3CCCC3)o2)cc1	.	61	.	.	.	.	.	.
Cc1cc2cc(CNC(=O)c3cccc([N+](=O)[O-])c3)ccc2[nH]1	79*	16	2875	-64	-49	27*	-1	14
O=C1c2ccccc2C(=O)N1CCSc1nnc(C2COc3ccccc3O2)n1-c1ccccc1 (stereo unspecified)	.	-2	.	.	.	.	.	.
Cn1nc(CN(C(=O)c2cccnc2)C2CCCC2)c2c1CCC2	.	-15	.	.	.	.	.	.
NC1=NC(=O)C(=Cc2ccccc2)S1	0	-9	2815	0	3	.	.	.
Cn1ccc2c(-c3cncc4ccccc34)cc3c(c21)C1CCC3C1 (stereo unspecified)	48*	.	3532	0	30*	10	10	4
NC(=O)c1ccccc1NC=CC(=O)c1ccc(F)cc1	.	-10	.	.	.	.	.	.
Cc1cc2ccccc2n1CCNC(=O)C(C)C	80*	10	3584	13	60*	29*	34*	15
O=C(CSc1nnnn1-c1ccccc1)c1ccc2ccccc2c1	.	2	.	.	.	.	.	.
O=C(O)CN1CCN(CC(=O)O)CCN(CC(=O)O)CCN(CC(=O)O)CC1	9	3	5999	63*	9	6	4	48*
COc1ccccc1OCCNC(=O)c1cc(F)c(F)cc1Cl	0	-5	2189	0	-2	.	.	.
COc1ccc(-c2oc3c(OC)c(OC)c(OC)c(O)c3c(=O)c2OC)cc1OC	39*	-8	4692	11	34*	17	19	19
O=C(CC1SC2=NCCN2C1=O)Nc1ccccc1 (stereo unspecified)	0	-8	5735	1	-1	.	.	.
COc1ccc(Cl)cc1Nc1nnc(C)c(=O)[nH]1	.	-1	.	.	.	.	.	.
CCN(CC)c1ccc2cc(S(=O)(=O)c3ccc(C)cc3)c(=O)oc2c1	24	-3	2271	-5	15	5	5	2
SMILES	BoNT-A LC inh2	PriA SSB inh	Bead autofluor	BoNT-F LC inh	Anthrax LF prot	BoNT-A LC CP2	Anthrax LF CP2	BoNTF LC inh 2
FC(F)(F)c1cccc(N2CCN(CC3CC=CCC3)CC2)c1 (stereo unspecified)	-1	-48	3051	-6	-4	.	.	.
COC(=O)c1ccccc1NC(=O)CSc1nc2sc(C)c(C)c2c(=O)[nH]1	.	-5	.	.	.	.	.	.
CC(=O)c1ccc(NC(=O)c2onc(C)c2Cl)cc1	0	-5	4257	21	6	.	.	.
COc1ccccc1N1CCN(c2ccc3c(c2)S(=O)(=O)c2cccc(C(=O)NCc4ccc(F)cc4)c2C3=O)CC1	1	.	3973	-5	-4	1	-2	-5
O=S(=O)(/N=C(/Nc1cccnc1)c1ccccc1)c1ccc(F)cc1F	6	.	?	5	3	.	.	.
Cc1nn(-c2ccc3ccccc3c2)c(=O)c2ccccc12	1	-3	2024	3	0	.	.	.
CC1=C/C(=C\c2ccc(Br)o2)C(=O)O1	0	0	2028	2	0	.	.	.
CCCc1ccc(OCc2ccc(C(=O)O)o2)c(OC)c1	0	-5	2799	4	1	.	.	.
CCOc1cc(C)c(S(=O)(=O)n2nnc3ccccc32)cc1C	.	-5	.	.	.	.	.	.
COc1ccc(NC(=O)c2cnc3n(c2=O)CCS3)cc1Cl	.	-11	.	.	.	.	.	.
Cc1c(C(=O)NCc2ccc3c(c2)cc(C)n3C)cccc1[N+](=O)[O-]	78*	28	1750	-88	-100	6	3	-8
Cc1ccc(S(=O)(=O)NCc2ccc3[nH]c(C)cc3c2)cc1	20	43*	4738	-42	0	1	-1	3
Cc1cc(Br)ccc1SCC(=O)OCC(=O)Nc1ccc2[nH]c(=O)[nH]c2c1	11	-3	3972	62*	36*	2	0	12
O=C(Cc1cc(-c2cccs2)on1)NCc1ccc(F)cc1	.	-5	.	.	.	.	.	.
CCn1nccc1C(=O)Nc1ccccc1-c1nc2ccccc2[nH]1	.	-13	.	.	.	.	.	.
